Unmarked numbers belong to inactive results. Active and inactive are the calls of the source. How the calls were made is not given here.
Potency means the concentration at half of the fitted maximal effect.

For this assay, the system named is HIV-1 nucleocapsid protein NCp7 (binding to TG oligonucleotide). The assay is described as follows: HIV Nucleocapsid (AID 346).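 Further: potency is for inhibitors that block NC binding and lower polarization.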 The following applies: HIV-1 NC / fluorescein-TGTGTGTG probe, fluorescence polarization. An outline of the steps: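 HIV-1 NC (100 nM) binding to fluorescein-labelled ssDNA TG4xF (10 nM) in Hepes pH 7.5, 250mM NaCl, 1uM ZnCl2, TCEP and 2-mercaptoethanol; compounds pin-transferred, 1 hr room temperature, fluorescence polarization read on CCD imager.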
For orientation: Polarisation of emitted light reports the rotation of a fluorescent probe.
Turning to `CCNc1ncc2nc(-c3cc(F)cc(F)c3)c(=O)n(CCOC)c2n1`, the Potency was above 20 µM.

Consider `O=c1c(-c2ccc(F)c(F)c2)nc2cncnc2n1Cc1ccccc1Cl`, for which the Potency is above 20 µM.

In the case of `CN(C)Cc1ccccc1-c1nc(N(C)C)c2ccccc2n1`, the Potency was above 20 µM.

On to `Cc1cccc(CNc2ncncc2-c2ccccc2CN(C)C)c1`, for which the Potency is above 20 µM.

As to `COc1cccc(-c2cncnc2NCc2ccccc2OC)c1`, the Potency is above 20 µM.

For `COc1ccccc1-c1cncnc1Nc1ccc(F)cc1`, the Potency was above 20 µM.

Regarding `COc1cccc(Cn2c(=O)c(CCc3ccccc3)nc3cnc(N4CCN(C)CC4)nc32)c1`, the Potency was above 4 µM.

In the case of `c1ccc2c(N3CCNCC3)nc(-c3ccoc3)nc2c1`, the Potency is above 20 µM.

For `COc1ccc(C(=O)N2CCC[C@@]3(CCN(c4ccncc4)C3)C2)cc1`, the Potency was above 20 µM.

With `CC(=O)N1CCC2(CCN(Cc3nccs3)CC2)CC1`, the Potency is above 20 µM.

Take `FC(F)(F)c1ccccc1-c1cncnc1Nc1ccccc1`: the Potency is above 20 µM.

Take `O=C(c1cccc(F)c1)N1CCC2(CCCN(c3ncccn3)C2)CC1`: the Potency was above 20 µM.

For `COCC(=O)N1CCC[C@@]2(CCN(c3ccccn3)C2)C1`, the Potency is above 20 µM.

With `COc1cccc(-c2ccc3ncnc(N4CCOCC4)c3c2)c1`, the Potency was above 20 µM.

For the molecule `Cc1cnc(CNc2ccnc(-c3ccc(C(=O)N(C)C)cc3)n2)cn1`, the Potency was above 20 µM.

On to `COc1ncc2nc(CCc3ccccc3)c(=O)n(C)c2n1`, for which the Potency is above 20 µM.

As for `COc1ncc2nc(-c3cn(C)c4ccccc34)c(=O)n(C)c2n1`, the Potency is above 20 µM.

`O=C(c1cnccn1)N1CCC2(CC1)CN(c1ccncc1)C2`: the Potency was above 20 µM.

For `COC(=O)N1CCC2(CCCN(c3cccc(-c4ccccc4)c3)C2)CC1`, the Potency was above 20 µM.

Take `CC(=O)N1CCC[C@@]2(CCN(Cc3ccccc3)C2)C1`: the Potency is above 20 µM.

Consider `COc1ccc(-c2nc3cnc(Nc4cccc(OC)c4)nc3n(Cc3cccs3)c2=O)cc1`, for which the Potency was 0.247 µM (active).

As for `Clc1ccccc1-c1nc(NC2CCNCC2)c2ccccc2n1`, the Potency was above 20 µM.

Take `COc1cccc(Cn2c(=O)c(C)nc3cnc(N4CCOCC4)nc32)c1`: the Potency is above 20 µM.

For `Cc1nc2cnc(Nc3ccccc3)nc2n(C2CC2)c1=O`, the Potency was above 20 µM.

As to `Clc1ccccc1-c1nccc(NCCN2CCOCC2)n1`, the Potency was above 20 µM.

Consider `CS(=O)(=O)N1CCC2(CCCN(c3ccccn3)C2)CC1`, for which the Potency was above 20 µM.

Turning to `COc1ccc(NC(=O)N2CC3(CCN(C(=O)c4c(C)noc4C)CC3)C2)cc1`, the Potency is above 20 µM.

Consider `CN(C)C(=O)c1ccc(-c2nccc(-n3ccnc3)n2)cc1`, for which the Potency was above 20 µM.

On to `CS(=O)(=O)Nc1cccc(-c2ccc3ncnc(NCCN4CCOCC4)c3c2)c1`, for which the Potency was above 20 µM.

`Cn1cccc1C(=O)N1CCC2(CCCN(Cc3nccs3)C2)CC1`: the Potency was above 20 µM.

On to `CC(C)NC(=O)N1CCCC2(CCN(C(=O)c3cc(C(F)(F)F)cc(C(F)(F)F)c3)CC2)C1`, for which the Potency was above 20 µM.

For `COc1ccc(-n2c(=O)c(-c3cn(C)c4ccccc34)nc3cnc(N4CCNCC4)nc32)cc1`, the Potency is above 4 µM.

With `COc1ccccc1-c1cncnc1NCc1ccccc1`, the Potency was above 20 µM.

With `Cc1nc2cnc(N(C)C)nc2n(Cc2ccc(F)cc2)c1=O`, the Potency is above 20 µM.

As to `COc1ccc(-c2nc3cnc(Oc4cccc(Cl)c4)nc3n(C[C@H]3CCCO3)c2=O)cc1`, the Potency is above 20 µM.

`CN(C)c1ncc2nc(-c3ccc(Cl)cc3)c(=O)n(-c3ccccc3)c2n1`: the Potency is above 4 µM.

`COCCn1c(=O)c(-c2cccc(F)c2)nc2cncnc21`: the Potency was above 20 µM.

On to `COc1ccccc1-c1cncnc1NCc1cccc(C)c1`, for which the Potency is above 20 µM.

Take `O=c1c(-c2ccccc2)nc2cnc(N3CCNCC3)nc2n1-c1ccccc1`: the Potency was above 20 µM.

As to `O=C(Nc1ccccc1)N1CC[C@@]2(CCCN(C(=O)c3ccncc3)C2)C1`, the Potency is above 20 µM.
